# About 410 targets per protein were measured; listed, in parts, are those with the strongest signals and a random draw of the rest.
# How the values were obtained:
# Experiment in all cases: glycan array binding signal (z-score within array); higher = stronger binding
# Conditions in all cases: glycan notation: IUPAC condensed, linker removed
# [1] = biological target: Neu5Ac(a2-3)Gal(b1-3)GlcNAc(b1-3)GalNAc
# How it was run: (§1)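 Glycan array data came from 3228 arrays in the Consortium for Functional Glycomics database, and only arrays with an available protein sequence were kept. Glycan names were put into IUPAC-condensed notation, and columns mapping to the same glycan were averaged. The binding signal is a within-array Z-score, averaged across arrays of one protein sequence run at different concentrations or buffers and across linkers. A negative Z-score can be read as non-binding.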
# [2] = biological target: Neu5Ac(a2-3)Gal(b1-4)GlcNAc(b1-3)Gal(b1-4)GlcNAc(b1-3)Gal(b1-4)GlcNAc
# How it was run: as §1
# [3] = biological target: Neu5Ac(a2-3)Gal(b1-4)GlcNAc(b1-6)[Gal(b1-3)]GalNAc
# How it was run: as §1
# [4] = biological target: Neu5Ac(a2-3)Gal(b1-4)[Fuc(a1-3)]GlcNAc(b1-3)Gal
# How it was run: as §1
# [5] = biological target: Neu5Ac(a2-3)Gal(b1-4)[Fuc(a1-3)]GlcNAc(b1-3)Gal(b1-4)GlcNAc
# How it was run: as §1
# [6] = biological target: Neu5Ac(a2-3)Gal(b1-4)[Fuc(a1-3)]GlcNAc(b1-3)GalNAc
# How it was run: as §1
# [7] = biological target: Neu5Ac(a2-3)Gal6S(b1-4)[Fuc(a1-3)]GlcNAc
# How it was run: as §1
# [8] = biological target: Neu5Ac(a2-6)Gal(b1-4)GlcNAc6S
# How it was run: as §1
# [9] = biological target: Neu5Ac(a2-8)Neu5Ac(a2-3)[GalNAc(b1-4)]Gal(b1-4)Glc
# How it was run: as §1
# [10] = biological target: Neu5Ac(a2-8)Neu5Ac(a2-8)Neu5Ac(a2-3)[GalNAc(b1-4)]Gal(b1-4)Glc
# How it was run: as §1
binder,measurement,setting,value
"RetS (Pseudomonas aeruginosa), Q9HUV7 (protein) MVRLRIAIGLLVSFLLLLLGPMSPAVADDAGVSSVPLQTTATTPSANQNWRLLRDESAQLRIADVLQRKEQFRPLAKRSFIFPASPQAVWLQVQLPAQKVPSWLWIFAPRVQYLDYYLVQDGQLVRDQHTGESRPFQERPLPSRSYLFSLPVDGKPMTLYVRMTSNHPLMAWFDQIDEAGLVGLEKPAYAFGMLLGGMLLLLMYNLIRFAYSRSASSLWLAAVHAALAVCAAANLGLVAFWLPGLKFNQSLTADLGALGAAVSLLWFACSFFRGTAESRLNRLLQGEALLILAVGAIIAFTQQLWFSWLIYLLVILSSLSVPLIAAWHWYRGYQPARLIVAGMIVFNAGFMVFLPVLFGTKQLDPGWLVLGVFSFATLAGLVLSVSLTERQRLIQQLNLQQRTSEAAHTAELQTKAEFLAKISHEIRTPMNGVLGMTELLLGTPLSAKQRDYVQTIHSAGNELLTLINEILDISKLESGQIELDEVQFDLNALIEDCLDIFRVKAEQQRIELISFTQPQVPRVIGGDPTRLRQVVLSLLDNAFKQTEEGEILLVVALDDQGETPRLRIAVQDSGHPFDAKEREALLTAELHSGDFLSASKLGSHLGLIIARQLVRLMGGEFGIQSGSSQGTTLSLTLPLDPQQLENPTADLDGPLQGARLLVVDDNETCRKVLVQQCSGWGLNVSAVSSGKEALAQLRTKAHLREYFDVVLLDQDMPGMTGMQLAAKIKEDPNLNHDILLIMLTGISNAPSKIIARNAGIKRILAKPVAGYTLKATLADELAQRGVSGVTNYLQPAKEAQAPSLPSDFRILVAEDNSISTKVIRGMLNKLNLQPDTASNGQEALSAMKATQYDLVLMDCEMPVLDGFSATEQLRAWEAHEQRPHTPVVALTAHILSEHKERARLVGMDGHMAKPVELSQLRELIAYWVGERDRRRQGDALPS",glycan array binding signal (z-score),[1],-0.17
same,glycan array binding signal (z-score),[2],0.517
same,glycan array binding signal (z-score),[3],-0.343
same,glycan array binding signal (z-score),[4],-0.075
same,glycan array binding signal (z-score),[5],1.76
same,glycan array binding signal (z-score),[6],3.56
same,glycan array binding signal (z-score),[7],-0.246
same,glycan array binding signal (z-score),[8],0.369
same,glycan array binding signal (z-score),[9],0.67
same,glycan array binding signal (z-score),[10],0.181

# Reference: the supplement of paper PMC8728848
